The values below come from PubChem BioAssay AID588358 (NMMLSC, 2011).

Among all 310,000 compounds or so, about 1,500 (0.48%) were called active. For the sample, actives were picked, then their nearest neighbours and some compounds at random. Unmarked numbers belong to inactive results.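 Rule for the calls: active = binding more than 3 SD below its plate's average and above zero; inconclusive = below that plate limit but binding exactly zero; inactive = the rest.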

The target of this test is Desmoglein-3 (Homo sapiens) (UniProt P32926). Kind of test: inhibitors of pemphigus antibody binding to DSG3, primary screen, biochemical, bead-based, flow cytometry, scFv-GFP (AID 588358).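 Note: hits lower antibody fragment binding to DSG3.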 The settings on record: DSG3-coupled beads, scFv-anti-DSG3-GFP binding, at 10 µM, stronger effect = lower value. A general note: A flow cytometer gives signals particle by particle.
Desmoglein-3 (Homo sapiens), sequence (P32926 whole entry, looked up, the tested form may be a part): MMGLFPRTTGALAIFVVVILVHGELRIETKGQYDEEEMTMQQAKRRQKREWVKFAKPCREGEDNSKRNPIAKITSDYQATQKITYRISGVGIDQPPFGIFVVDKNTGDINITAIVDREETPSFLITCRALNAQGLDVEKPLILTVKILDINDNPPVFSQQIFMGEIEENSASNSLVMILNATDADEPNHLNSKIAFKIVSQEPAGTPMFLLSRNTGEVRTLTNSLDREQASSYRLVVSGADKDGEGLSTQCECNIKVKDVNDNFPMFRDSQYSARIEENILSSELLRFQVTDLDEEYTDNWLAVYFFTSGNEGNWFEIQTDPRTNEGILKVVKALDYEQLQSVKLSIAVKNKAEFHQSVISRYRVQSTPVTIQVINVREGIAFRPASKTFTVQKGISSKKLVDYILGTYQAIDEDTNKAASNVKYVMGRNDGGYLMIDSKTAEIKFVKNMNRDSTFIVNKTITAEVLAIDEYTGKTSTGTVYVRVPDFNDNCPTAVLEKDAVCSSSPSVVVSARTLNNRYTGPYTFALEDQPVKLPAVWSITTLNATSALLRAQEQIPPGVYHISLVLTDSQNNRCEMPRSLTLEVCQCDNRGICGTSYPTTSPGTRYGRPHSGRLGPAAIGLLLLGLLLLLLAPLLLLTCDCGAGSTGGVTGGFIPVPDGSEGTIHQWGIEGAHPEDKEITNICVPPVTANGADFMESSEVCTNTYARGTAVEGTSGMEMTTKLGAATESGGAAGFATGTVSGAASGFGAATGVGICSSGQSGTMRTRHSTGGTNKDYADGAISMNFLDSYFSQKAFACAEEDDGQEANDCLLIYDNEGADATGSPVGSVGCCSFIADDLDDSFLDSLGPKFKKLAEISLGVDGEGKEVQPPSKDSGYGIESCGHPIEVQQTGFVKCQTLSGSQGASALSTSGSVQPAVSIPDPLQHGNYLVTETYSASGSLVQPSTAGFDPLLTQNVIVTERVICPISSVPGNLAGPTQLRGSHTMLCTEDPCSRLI
As for `Cc1ccc(S(=O)(=O)NCCNC(C)c2ccc(Br)cc2)cc1` (configuration not stated), the binding (percent of control) was -19.8% (active). Turning to `COc1cccc(C(=O)Nc2nnc(S(=O)(=O)N3CCCCC3)s2)c1`, the binding (percent of control) is 99.3%.

`CCc1ccc(NC(=O)Cn2nnc(C(=O)NCc3ccc(OC)cc3)c2N)cc1`: the binding (percent of control) is 106%. The same measure for `COCC1CCCCN1C(=O)c1cc(COc2ccc(C)c(C)c2)on1` (configuration not stated): 101%. In the case of `O=C(COC(=O)CCc1c[nH]c2ccccc12)Nc1cccc(Cl)c1`, the binding (percent of control) is 102%. The same measure for `CC1(c2cccc(Br)c2)NC(=O)N(CC(=O)NCCC2=CCCCC2)C1=O` (configuration not stated): 99.5%; for `CCOC(=O)c1sc(NC(=O)C(CC)Sc2nccn2C)nc1C` (configuration not stated): 83.3% (active); for `O=C(N/N=C/c1cccnc1)c1cc2ccccc2cc1O`: 97.3% (active). The same measure for `CCC(=O)Nc1ccc(C(=O)NNC(=O)c2ccc(Cl)cc2)cc1`: 103%; for `Cc1ccc(C(=O)N2CCCc3ccccc32)c(Cl)c1`: 104%; for `CCOc1ccc(CNC(=O)CCC(=O)N2CCSc3ccccc32)cc1`: 102%. The same measure for `Cc1cccc(C)c1NC(=O)CNC(=O)c1ccc(N2CCOCC2)c([N+](=O)[O-])c1`: 95.2%; for `Cc1cccc(C(=O)C(O)(c2ccccc2)C2CCCCC2=O)c1` (configuration not stated): 106%. As to `CCOC(=O)c1cccc(NS(=O)(=O)c2c(C(=O)N3CCCCCC3)c(C)n(C)c2C)c1`, the binding (percent of control) was 99.4%.

On to `COc1ccc(/C=C2\SC(=S)N(CCCC(=O)NC3CCCC3)C2=O)cc1OC`, for which the binding (percent of control) was 109%. Take `CCOC(=O)c1c(S(=O)(=O)Nc2cccc(Cl)c2)c(C)n(C)c1C`: the binding (percent of control) is 52% (active). For `COc1cc(-c2nnn(CC(=O)NCc3ccccc3)n2)cc(OC)c1OC` the value was 89.3%. For `CCOC(=O)C1CCN(C(=O)c2ccc3c(=O)n4nc(Nc5ccccc5CC)sc4nc3c2)CC1` the value was 104%; for `Cc1ccc(CCNC(=O)CN2C(=O)CSc3ccc(S(=O)(=O)N4CCOCC4)cc32)cc1`, 100%; for `Cc1cc(C)c2cc(C#N)c(N3CCNCC3)nc2c1`, 105%. The same measure for `O=C(c1ccc(N2CCCC2=O)cc1)N1CCN(c2ccc(C(F)(F)F)cc2[N+](=O)[O-])CC1`: 99%; for `CCOC(=O)c1cc(-c2sc(NC(=O)c3ccccc3)nc2C)n(CCO)n1`: 96.7%. In the case of `CCOC(=O)c1cc(-c2sc(NC(=O)c3ccccc3)nc2C)n(-c2ccc(Br)cc2)n1`, the binding (percent of control) was 102%. For `Cc1ccc(NC(=O)N2CCSc3ccccc32)cc1` the value was 63% (active); for `Cc1ccc(NC(=O)COc2coc(CN3CCc4ccccc4C3)cc2=O)cc1Cl`, 85.8% (active). Take `C[C@@H]1CN([C@@H](C)CO)C(=O)CCCn2nncc2CO[C@H]1CN(C)Cc1ccc(C(F)(F)F)cc1`: the binding (percent of control) was 103%.

Turning to `c1ccc(-c2cc(-c3ccccc3)[nH]n2)cc1`, the binding (percent of control) is 95%. For `O=C(O)c1ccc(S(=O)(=O)c2ccccc2)s1` the value was 123%; for `COc1ccc(-c2noc(CCC(=O)N3CCN(c4cccc(C)c4)CC3)n2)cc1`, 98.6%; for `COc1ccc(C=C2CCC3C(CCCC34OCCO4)C2=O)cc1` (configuration not stated), 104%. For `CN(C)C(CNC(=O)c1cc(Br)c(Br)s1)c1ccco1` (configuration not stated) the value was 99.7%; for `Cc1cc(-c2ccc(S(=O)(=O)N3CCc4ccccc4C3)s2)on1`, 80.5% (active).

`O=C(COC(=O)c1ccc(S(=O)(=O)N2CCCCCC2)cc1)Nc1ccccc1C(F)(F)F`: the binding (percent of control) is 109%. The same measure for `O=S(=O)(c1ccc(Br)cc1)c1nc(-c2ccccc2)oc1NCc1cccnc1`: 78.8%; for `Cc1cccc(NC(=O)CSCC(=O)Nc2nnc(C3CC3)s2)c1`: 105%. The same measure for `CN(CC(=O)Nc1ccc(N2CCOCC2)cc1)CC(=O)Nc1ccccc1[N+](=O)[O-]`: 116%. In the case of `CN(C(=O)COC(=O)c1cc(-c2ccco2)nc2ccccc12)C1CCS(=O)(=O)C1` (configuration not stated), the binding (percent of control) was 59.4% (active).

For `CN(C)S(=O)(=O)c1cccc(-c2nn(-c3ccccc3)cc2/C=C2\SC(=S)N(CC(=O)O)C2=O)c1`, the binding (percent of control) was 34.1% (active).

For `Cc1ccc(S(=O)(=O)NN=C2CC(C)(C)CC(=O)C2(C)C)cc1`, the binding (percent of control) was 98.4%. Regarding `CC1CCCN(S(=O)(=O)c2ccc(-c3ccc(=O)[nH]n3)o2)C1` (configuration not stated), the binding (percent of control) was 49% (active). For `C[C@@H]1CN([C@@H](C)CO)C(=O)c2cc(Br)cnc2O[C@H]1CN(C)Cc1ccc(-c2ccccc2)cc1` the value was 101%. For `CCOC(=O)c1cc(-c2sc(NC(=O)c3ccccc3)nc2C)n(Cc2ccccc2)n1` the value was 101%. Consider `Cc1ccc(-n2nc3cc(C)c(NC(=O)c4cccnc4)cc3n2)cc1`, for which the binding (percent of control) is 78.3% (active). For `COc1ncnc2c1ncn2CCCNCCN1CCOCC1` the value was 98%; for `CCN(CC)C(=O)C1=C(C)N(Cc2ccc(F)cc2)C(=O)C(CC(=O)NC2CCCC2)C1` (configuration not stated), 109%. For `Cc1ccccc1C#CC1=CC(=O)CC(C)(C)C1` the value was 97.5%; for `CCOc1ccc(NC(=O)c2nc(SCC)ncc2Cl)cc1`, 62.8% (active).

As to `Cn1c(=O)[nH]c(=O)c2c1[nH]c(=S)n2Cc1ccccc1`, the binding (percent of control) was 99.1%. For `COc1cccc(NC(=O)CN(C)C(=O)c2ccccc2CCc2ccccc2)c1` the value was 108%; for `O=C(CSc1ccc(-c2ccccn2)nn1)Nc1ccccc1`, 101%; for `NC(=O)c1c(NC(=O)c2ccccc2)sc2c1CCCC2`, 63.6% (active). The same measure for `CCOc1ccccc1Nc1ccc2nonc2c1[N+](=O)[O-]`: 96.1%; for `NC(=S)NN=Cc1ccc(OC(=O)COc2cc(Cl)c(Cl)cc2Cl)cn1`: 102%; for `CCC(C(=O)N1CCOCC1)n1c(C(=O)OC)cc2occc21` (configuration not stated): 99.3%. The same measure for `COc1cc(OC)cc(C(=O)NCCSCc2ccc(Cl)cc2)c1`: 76.3% (active); for `O=C(NN=Cc1ccc([N+](=O)[O-])cc1)C1CC1`: 122%. Take `CC(OC(=O)c1cccc(S(=O)(=O)N2CCOCC2)c1)C(=O)NCC1CCCCC1` (configuration not stated): the binding (percent of control) is 106%. For `C=CCn1c(C)cc(C2=NNC(=NCC)SC2)c1C` the value was 80.2%; for `Cc1cccc(N2CCN(S(=O)(=O)c3ccc(-c4cc(C)no4)s3)CC2C)c1` (configuration not stated), 96.5%; for `Cc1cc(-c2ccc(S(=O)(=O)N3CCN(c4cccc(C(F)(F)F)c4)CC3)s2)on1`, 80%. The same measure for `Cc1ccc(NC(=O)c2cc3ccccc3o2)cc1`: 110%.

In the case of `C[C@H]1CN([C@@H](C)CO)C(=O)CCCn2nncc2CO[C@@H]1CN(C)Cc1ccc(Oc2ccccc2)cc1`, the binding (percent of control) was 101%.
